According to PubChem BioAssay (NCATS):
Several values for one entry are separate records, joined by “and”; a condition that tells them apart may be missing. Equal entries are not always repeated. Inconclusive results are not listed. A number with no mark means an inactive call. Activity calls are given as the source filed them. Calls come from the whole dose curve; as a rule, active = well fitted cell-killing curve with a large enough effect; inconclusive = small, poorly fitted or top-dose-only effect; inactive = flat fitted curve, though single readings scatter.

test: Cellular viability qHTS for adrenocortical cancer (ACC) cell line SW-13 (AID 1963989); conditions: SW-13 ACC cells viability, CellTiter-Glo, 48 h; activity (max response): hits give low values; note: nearly all actives have a fitted effect of over 65% in size;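 for activity (max response): cells grown in serum-free medium with ITS supplement; % is set by controls: 0 for no effect and ±100 for the full control effect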
How it was run: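 SW-13 cells in ITS-supplemented serum-free DMEM were plated overnight, then exposed for 48 h at 37C to compound titrations (up to 46 uM final). Viability was read by CellTiter-Glo luminescence; four-parameter logistic fits gave IC50 and efficacy.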
Potency is the fitted concentration of half-maximal effect.

SMILES	activity (max response)	Potency
COc1ccc(S(=O)(=O)Nc2nnc(CC(C)C)s2)cc1	-5.12%	
CCc1cc(C(N)=O)ccc1-n1nc(C(C)C)c2c(-n3cnc(-c4cnn(C)c4)c3)ccnc21		2.82 µM (active)
CCCCCCCCCCCCCCCC[n+]1ccccc1		3.66 µM (active)
CCS(=O)(=O)N1CCC([C@@H](C)n2c(C)c(C(=O)NCc3c(OC)cc(C)[nH]c3=O)c3ccccc32)CC1	8.68%	
COc1cc(C(=S)N2CCOCC2)ccc1O	-19.3%	
COc1cc(OC)c(/C=C/S(=O)(=O)Cc2ccc(OC)c(NCC(=O)O)c2)c(OC)c1		0.02 µM (active)
C#C[C@]1(O)CC[C@H]2[C@@H]3CCc4cc(O)ccc4[C@H]3CC[C@@]21C		7.94 µM (active)
C[C@H]1C[C@H]2[C@@H]3CCC4=CC(=O)C=C[C@]4(C)[C@H]3C(=O)C[C@]2(C)[C@@]1(O)C(=O)CO	-6.73%	
COc1ccc([C@@H]2Sc3ccccc3N(CCN(C)C)C(=O)[C@@H]2OC(C)=O)cc1	-9.3% and 4.69%	
CN(C)Cc1ccc(S(=O)(=O)n2ccc(/C=C/C(=O)NO)c2)cc1		12.6 µM (active)
C[C@@H]1C(=O)OC2[C@H](O)[C@]34[C@H]5C[C@@H](C(C)(C)C)[C@]36[C@@H](OC(=O)[C@@H]6O)O[C@@]4(C(=O)O5)[C@]21O (stereo not given in full)	5.05%	
CCC(CC)CC1(C(=O)Nc2ccccc2SC(=O)C(C)C)CCCCC1	9.72%	
C#Cc1ccc(-c2ccccc2F)cc1	-5.81%	
CC(=O)c1ccc2c(c1)c1cc(C(C)=O)ccc1n2CCNC(C)C		1.58 µM (active)
CC(=O)Oc1cccc(O)c1	7.39%	
COc1ccc(S(=O)(=O)N2CCc3cccc(-c4ccncc4)c32)cc1		0.316 µM (active)
C[C@@H](C(=O)Nc1ccc(Cl)cc1)C1CCC(c2ccnc3ccc(F)cc23)CC1 (stereo not given in full)		25.1 µM (active)
Cc1cccc(C)c1NC(=O)CN(CC(=O)O)CC(=O)O	9.48%	
Cc1nc2cccc(N)c2c(=O)n1C1CCC(=O)NC1=O (stereo not given)	3.79%	
CCCN1CCCC[C@H]1C(=O)Nc1c(C)cccc1C	4.43%	

SMILES	activity (max response)	Potency
COc1cc2c(cc1OC(C)C)[C@H](c1ccc(Cl)cc1)N(c1ccc(N(C)CC3CCC(N4CCN(C)C(=O)C4)CC3)cc1)C(=O)C2 (stereo not given in full)		25.1 µM (active)
C[C@@H]1CC(=O)Nc2cccc(-c3cnn(C(C)(C)C)c3)c2N1	2.32%	
CC(=O)c1cc2c(o1)C(=O)c1ccccc1C2=O		3.16 µM (active)
O=S1(=O)OC(c2ccc(O)cc2)(c2ccc(O)cc2)c2ccccc21	-5.64%	
Cc1c(N(C)C)c(=O)n(-c2ccccc2)n1C	10.1%	
CC(=NNC(=O)c1cccc(S(=O)(=O)N2CCOCC2)c1)c1cc(Cl)ccc1O		3.55 µM (active)
Cn1cc(/C=C/C(=O)c2cccc(F)c2)cc1/C=C/C(=O)NO	9.4%	
O=C(CCCl)NCCc1ccccc1	-1.73%	
CN1C(=O)[C@@H](NC(=O)c2n[nH]c(Cc3ccccc3)n2)COc2ccccc21	8.85%	
Cc1c(C(=O)NCCO)[n+](=O)c2ccccc2n1[O-]	7.59%	
CC1(C)S[C@H]2[C@H](NC(=O)[C@@H](N)c3ccc(O)cc3)C(=O)N2[C@H]1C(=O)O	7.49%	
CSc1ccc(C(=O)c2[nH]c(=O)[nH]c2C)cc1	15.3%	
Cc1ccc(C(=O)Nc2ccc(CN3CCN(C)CC3)c(C(F)(F)F)c2)cc1C#Cc1cnc2[nH]ncc2c1		1.78 µM (active)
Oc1cc(O)cc(/C=C/c2ccc(O)c(O)c2)c1	-23.2%	
N=C1CCCN1Cc1[nH]c(=O)[nH]c(=O)c1Cl	-17.6%	
Nc1ccc(S(=O)(=O)c2ccc(N)cc2)cc1	8.46%	
CO[C@H]1/C=C/O[C@@]2(C)Oc3c(C)c(O)c4c(O)c(c5c(c4c3C2=O)=NC2(CCN(CC(C)C)CC2)N=5)NC(=O)/C(C)=C/C=C/[C@H](C)[C@H](O)[C@@H](C)[C@@H](O)[C@@H](C)[C@H](OC(C)=O)[C@@H]1C	-11.1%	
C=CC(=O)N1CCC[C@@H](n2nc(-c3ccc(Oc4ccccc4)cc3)c3c(N)ncnc32)C1	5.79%	
Nc1ccc([N+](=O)[O-])c(C(F)(F)F)c1	0.003%	
c1cc(-c2cnn3cc(-c4ccc(N5CCNCC5)cc4)cnc23)c2cccnc2c1		22.4 µM (active)

test: Cellular viability qHTS for adrenocortical cancer (ACC) cell line NCI-H295R (AID 1963990); conditions: CellTiter-Glo ATP luminescence, 48 h; series mostly up to 46.1 µM; note: nearly all actives have a fitted effect of over 60% in size
How it was run: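 Luminescent ATP read-out (CellTiter-Glo, 20 min RT) after 48 h drug exposure of NCI-H295R cells; a titration up to 46 uM final. Data normalized to doxorubicin (100% inhibition) and DMSO (0%); 4-parameter fit gives IC50, max response.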

SMILES	Potency
COc1ccc(S(=O)(=O)Nc2nnc(CC(C)C)s2)cc1	inactive
CCc1cc(C(N)=O)ccc1-n1nc(C(C)C)c2c(-n3cnc(-c4cnn(C)c4)c3)ccnc21	7.94 µM (active)
CCCCCCCCCCCCCCCC[n+]1ccccc1	5.8 µM (active)
CCS(=O)(=O)N1CCC([C@@H](C)n2c(C)c(C(=O)NCc3c(OC)cc(C)[nH]c3=O)c3ccccc32)CC1	inactive
COc1cc(C(=S)N2CCOCC2)ccc1O	inactive
COc1cc(OC)c(/C=C/S(=O)(=O)Cc2ccc(OC)c(NCC(=O)O)c2)c(OC)c1	0.0224 µM (active)
C#C[C@]1(O)CC[C@H]2[C@@H]3CCc4cc(O)ccc4[C@H]3CC[C@@]21C	3.55 µM (active)
C[C@H]1C[C@H]2[C@@H]3CCC4=CC(=O)C=C[C@]4(C)[C@H]3C(=O)C[C@]2(C)[C@@]1(O)C(=O)CO	inactive
COc1ccc([C@@H]2Sc3ccccc3N(CCN(C)C)C(=O)[C@@H]2OC(C)=O)cc1	inactive
CN(C)Cc1ccc(S(=O)(=O)n2ccc(/C=C/C(=O)NO)c2)cc1	3.16 µM (active)
C[C@@H]1C(=O)OC2[C@H](O)[C@]34[C@H]5C[C@@H](C(C)(C)C)[C@]36[C@@H](OC(=O)[C@@H]6O)O[C@@]4(C(=O)O5)[C@]21O (stereo not given in full)	inactive
CCC(CC)CC1(C(=O)Nc2ccccc2SC(=O)C(C)C)CCCCC1	inactive
C#Cc1ccc(-c2ccccc2F)cc1	inactive
CC(=O)c1ccc2c(c1)c1cc(C(C)=O)ccc1n2CCNC(C)C	1.58 µM (active)
CC(=O)Oc1cccc(O)c1	inactive
COc1ccc(S(=O)(=O)N2CCc3cccc(-c4ccncc4)c32)cc1	0.158 µM (active)
C[C@@H](C(=O)Nc1ccc(Cl)cc1)C1CCC(c2ccnc3ccc(F)cc23)CC1 (stereo not given in full)	25.1 µM (active)
Cc1cccc(C)c1NC(=O)CN(CC(=O)O)CC(=O)O	inactive
Cc1nc2cccc(N)c2c(=O)n1C1CCC(=O)NC1=O (stereo not given)	inactive
CCCN1CCCC[C@H]1C(=O)Nc1c(C)cccc1C	inactive

SMILES	Potency
COc1cc2c(cc1OC(C)C)[C@H](c1ccc(Cl)cc1)N(c1ccc(N(C)CC3CCC(N4CCN(C)C(=O)C4)CC3)cc1)C(=O)C2 (stereo not given in full)	22.4 µM (active)
C[C@@H]1CC(=O)Nc2cccc(-c3cnn(C(C)(C)C)c3)c2N1	inactive
CC(=O)c1cc2c(o1)C(=O)c1ccccc1C2=O	0.891 µM (active)
O=S1(=O)OC(c2ccc(O)cc2)(c2ccc(O)cc2)c2ccccc21	inactive
Cc1c(N(C)C)c(=O)n(-c2ccccc2)n1C	inactive
CC(=NNC(=O)c1cccc(S(=O)(=O)N2CCOCC2)c1)c1cc(Cl)ccc1O	4.47 µM (active)
Cn1cc(/C=C/C(=O)c2cccc(F)c2)cc1/C=C/C(=O)NO	inactive
O=C(CCCl)NCCc1ccccc1	inactive
CN1C(=O)[C@@H](NC(=O)c2n[nH]c(Cc3ccccc3)n2)COc2ccccc21	inactive
Cc1c(C(=O)NCCO)[n+](=O)c2ccccc2n1[O-]	inactive
CC1(C)S[C@H]2[C@H](NC(=O)[C@@H](N)c3ccc(O)cc3)C(=O)N2[C@H]1C(=O)O	inactive
CSc1ccc(C(=O)c2[nH]c(=O)[nH]c2C)cc1	inactive
Cc1ccc(C(=O)Nc2ccc(CN3CCN(C)CC3)c(C(F)(F)F)c2)cc1C#Cc1cnc2[nH]ncc2c1	5.01 µM (active)
Oc1cc(O)cc(/C=C/c2ccc(O)c(O)c2)c1	inactive
N=C1CCCN1Cc1[nH]c(=O)[nH]c(=O)c1Cl	inactive
Nc1ccc(S(=O)(=O)c2ccc(N)cc2)cc1	inactive
CO[C@H]1/C=C/O[C@@]2(C)Oc3c(C)c(O)c4c(O)c(c5c(c4c3C2=O)=NC2(CCN(CC(C)C)CC2)N=5)NC(=O)/C(C)=C/C=C/[C@H](C)[C@H](O)[C@@H](C)[C@@H](O)[C@@H](C)[C@H](OC(C)=O)[C@@H]1C	inactive
C=CC(=O)N1CCC[C@@H](n2nc(-c3ccc(Oc4ccccc4)cc3)c3c(N)ncnc32)C1	inactive
Nc1ccc([N+](=O)[O-])c(C(F)(F)F)c1	inactive
c1cc(-c2cnn3cc(-c4ccc(N5CCNCC5)cc4)cnc23)c2cccnc2c1	6.31 µM (active)
